Data as given in the supplement of paper PMC11732987, “Enantioselective OTUD7B fragment discovery through chemoproteomics screening and high-throughput optimisation” (Communications Chemistry, 2025).

What was measured:
Assay in all cases: log2 ratio of Biotin-Ahx-Ub-VS probe labelling (fragment/DMSO); higher = less target engagement (more negative = stronger competition), active = hit call of the paper (q ≤ 0.05, log2 ratio ≤ -1)
Settings in all cases: compound concentration: 200 uM; treatment time: 3 h
USP42 = target: T1, USP42 (UniProt Q9H9J4)
T1 sequence (whole entry): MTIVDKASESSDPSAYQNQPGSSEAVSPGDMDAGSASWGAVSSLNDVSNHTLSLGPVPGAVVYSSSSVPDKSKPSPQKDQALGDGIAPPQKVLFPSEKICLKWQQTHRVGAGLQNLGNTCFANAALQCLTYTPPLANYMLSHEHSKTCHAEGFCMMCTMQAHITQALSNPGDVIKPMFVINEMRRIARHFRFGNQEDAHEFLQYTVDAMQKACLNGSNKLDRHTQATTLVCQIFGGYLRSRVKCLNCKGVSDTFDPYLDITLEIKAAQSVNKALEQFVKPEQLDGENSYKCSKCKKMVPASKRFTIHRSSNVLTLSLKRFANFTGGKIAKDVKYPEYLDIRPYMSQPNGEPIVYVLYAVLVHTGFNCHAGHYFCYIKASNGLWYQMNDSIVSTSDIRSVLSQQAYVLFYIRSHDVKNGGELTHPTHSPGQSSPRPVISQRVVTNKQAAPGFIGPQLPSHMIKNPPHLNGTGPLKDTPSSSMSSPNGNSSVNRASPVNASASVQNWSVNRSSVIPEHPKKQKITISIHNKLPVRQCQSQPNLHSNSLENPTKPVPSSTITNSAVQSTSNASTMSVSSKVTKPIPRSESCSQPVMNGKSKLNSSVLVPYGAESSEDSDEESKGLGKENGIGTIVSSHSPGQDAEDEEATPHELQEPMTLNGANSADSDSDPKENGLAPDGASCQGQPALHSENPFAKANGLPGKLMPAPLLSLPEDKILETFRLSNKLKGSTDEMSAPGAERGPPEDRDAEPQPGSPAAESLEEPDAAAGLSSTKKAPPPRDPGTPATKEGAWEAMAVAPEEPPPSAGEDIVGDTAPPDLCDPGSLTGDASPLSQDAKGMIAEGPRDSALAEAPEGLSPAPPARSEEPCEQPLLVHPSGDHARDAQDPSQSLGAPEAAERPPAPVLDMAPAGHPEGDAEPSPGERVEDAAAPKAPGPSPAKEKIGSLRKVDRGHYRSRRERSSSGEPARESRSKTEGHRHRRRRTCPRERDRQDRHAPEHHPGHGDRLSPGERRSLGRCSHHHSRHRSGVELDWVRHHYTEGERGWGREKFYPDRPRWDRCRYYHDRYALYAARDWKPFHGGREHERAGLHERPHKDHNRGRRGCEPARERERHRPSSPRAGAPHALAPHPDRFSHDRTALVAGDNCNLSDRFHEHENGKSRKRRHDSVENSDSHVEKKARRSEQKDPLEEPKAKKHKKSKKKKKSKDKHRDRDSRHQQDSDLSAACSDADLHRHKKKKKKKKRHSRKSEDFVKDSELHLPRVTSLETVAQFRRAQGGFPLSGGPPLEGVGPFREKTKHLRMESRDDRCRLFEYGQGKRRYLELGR
Outline: (§1)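 In triplicate, 495 µg of HEK293T lysate per sample was incubated with fragment at 200 µM or vehicle for 3 h. Biotin-Ahx-Ub-VS was then added to 0.5 µM final for 1 h, and labelled DUBs were captured with NeutrAvidin, digested with LysC and trypsin, and measured by diaPASEF LC-MS/MS. Data are average log2 fragment/vehicle ratios by unpaired t-test from global-median-normalised Spectronaut label-free quantities, restricted to proteins with ≥2 unique peptides.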

USP46 = USP46 (UniProt P62068)
Chain of USP46 (P62068 whole entry): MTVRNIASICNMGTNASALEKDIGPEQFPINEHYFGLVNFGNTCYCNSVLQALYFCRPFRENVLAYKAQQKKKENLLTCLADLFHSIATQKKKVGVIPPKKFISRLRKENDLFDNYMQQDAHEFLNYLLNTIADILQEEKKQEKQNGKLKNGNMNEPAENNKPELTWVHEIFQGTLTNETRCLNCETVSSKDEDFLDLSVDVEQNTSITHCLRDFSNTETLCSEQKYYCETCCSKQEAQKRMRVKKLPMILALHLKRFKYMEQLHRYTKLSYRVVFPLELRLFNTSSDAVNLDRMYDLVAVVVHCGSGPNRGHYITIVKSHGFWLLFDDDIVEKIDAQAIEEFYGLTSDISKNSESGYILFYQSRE
Outline: as §1

USP47 = target: T2, USP47 (UniProt Q96K76)
T2 sequence (whole entry): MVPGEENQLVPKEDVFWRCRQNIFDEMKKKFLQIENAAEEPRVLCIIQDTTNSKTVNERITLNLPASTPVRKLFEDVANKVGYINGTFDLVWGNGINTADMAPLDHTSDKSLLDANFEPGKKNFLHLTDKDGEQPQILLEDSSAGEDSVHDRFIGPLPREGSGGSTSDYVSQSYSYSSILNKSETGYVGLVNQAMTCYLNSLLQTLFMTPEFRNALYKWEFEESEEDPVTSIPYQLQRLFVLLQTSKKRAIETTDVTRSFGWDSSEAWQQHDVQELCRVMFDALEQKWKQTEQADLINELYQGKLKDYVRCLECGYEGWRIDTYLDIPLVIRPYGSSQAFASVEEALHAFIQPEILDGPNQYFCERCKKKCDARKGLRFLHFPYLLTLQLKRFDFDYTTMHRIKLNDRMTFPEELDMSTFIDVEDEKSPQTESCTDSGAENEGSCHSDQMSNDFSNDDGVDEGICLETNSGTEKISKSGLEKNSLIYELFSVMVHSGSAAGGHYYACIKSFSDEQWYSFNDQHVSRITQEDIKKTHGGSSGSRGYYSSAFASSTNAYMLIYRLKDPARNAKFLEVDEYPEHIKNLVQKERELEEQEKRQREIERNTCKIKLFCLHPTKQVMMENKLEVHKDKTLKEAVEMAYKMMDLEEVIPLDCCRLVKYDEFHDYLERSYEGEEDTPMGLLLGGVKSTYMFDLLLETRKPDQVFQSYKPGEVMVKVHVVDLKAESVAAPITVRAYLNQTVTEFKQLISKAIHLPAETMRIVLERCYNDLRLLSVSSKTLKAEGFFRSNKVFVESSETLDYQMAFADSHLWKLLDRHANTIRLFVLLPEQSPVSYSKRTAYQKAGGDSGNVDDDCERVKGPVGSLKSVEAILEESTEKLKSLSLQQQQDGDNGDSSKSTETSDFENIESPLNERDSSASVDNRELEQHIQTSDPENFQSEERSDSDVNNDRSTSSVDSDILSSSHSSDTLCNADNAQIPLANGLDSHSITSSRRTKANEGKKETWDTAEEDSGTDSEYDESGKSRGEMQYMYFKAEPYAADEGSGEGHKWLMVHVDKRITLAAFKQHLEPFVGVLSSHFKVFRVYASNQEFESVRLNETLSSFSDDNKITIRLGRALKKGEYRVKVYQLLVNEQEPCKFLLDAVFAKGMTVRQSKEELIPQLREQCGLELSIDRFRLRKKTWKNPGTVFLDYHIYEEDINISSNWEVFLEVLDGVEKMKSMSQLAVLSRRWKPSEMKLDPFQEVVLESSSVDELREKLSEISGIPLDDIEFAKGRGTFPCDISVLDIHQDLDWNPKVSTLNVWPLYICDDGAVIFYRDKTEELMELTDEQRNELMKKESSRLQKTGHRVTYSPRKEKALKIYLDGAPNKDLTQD
Outline: as §1

USP48 = target: T3, USP48 (UniProt Q86UV5)
T3 sequence (whole entry): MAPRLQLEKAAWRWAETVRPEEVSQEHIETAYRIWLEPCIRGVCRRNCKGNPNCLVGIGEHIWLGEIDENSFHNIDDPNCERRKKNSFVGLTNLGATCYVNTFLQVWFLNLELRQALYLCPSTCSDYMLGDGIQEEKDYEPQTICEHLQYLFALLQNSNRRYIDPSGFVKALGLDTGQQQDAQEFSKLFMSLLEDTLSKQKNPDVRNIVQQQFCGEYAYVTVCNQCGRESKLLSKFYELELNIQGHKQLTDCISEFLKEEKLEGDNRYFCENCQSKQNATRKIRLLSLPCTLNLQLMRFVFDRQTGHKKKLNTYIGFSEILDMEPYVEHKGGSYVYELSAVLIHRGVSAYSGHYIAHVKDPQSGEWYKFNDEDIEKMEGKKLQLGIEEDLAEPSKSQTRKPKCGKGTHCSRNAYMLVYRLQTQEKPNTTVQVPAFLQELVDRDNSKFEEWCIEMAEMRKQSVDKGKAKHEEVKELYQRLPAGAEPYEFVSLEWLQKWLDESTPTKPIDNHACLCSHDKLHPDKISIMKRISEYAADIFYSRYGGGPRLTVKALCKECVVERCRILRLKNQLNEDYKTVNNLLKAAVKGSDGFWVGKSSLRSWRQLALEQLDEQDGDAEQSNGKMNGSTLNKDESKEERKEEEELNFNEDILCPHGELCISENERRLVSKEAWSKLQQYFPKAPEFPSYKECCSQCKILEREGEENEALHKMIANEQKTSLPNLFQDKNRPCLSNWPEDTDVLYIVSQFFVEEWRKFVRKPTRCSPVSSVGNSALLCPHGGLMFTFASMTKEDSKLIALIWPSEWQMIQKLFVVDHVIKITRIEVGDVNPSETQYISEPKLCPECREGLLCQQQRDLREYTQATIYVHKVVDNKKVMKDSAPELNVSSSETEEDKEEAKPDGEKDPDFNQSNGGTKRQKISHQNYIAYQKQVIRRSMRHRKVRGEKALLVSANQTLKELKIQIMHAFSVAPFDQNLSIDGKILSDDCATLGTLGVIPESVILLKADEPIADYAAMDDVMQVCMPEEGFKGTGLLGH
Outline: as §1

USP5 = target: T4, USP5 (UniProt P45974)
T4 sequence (whole entry): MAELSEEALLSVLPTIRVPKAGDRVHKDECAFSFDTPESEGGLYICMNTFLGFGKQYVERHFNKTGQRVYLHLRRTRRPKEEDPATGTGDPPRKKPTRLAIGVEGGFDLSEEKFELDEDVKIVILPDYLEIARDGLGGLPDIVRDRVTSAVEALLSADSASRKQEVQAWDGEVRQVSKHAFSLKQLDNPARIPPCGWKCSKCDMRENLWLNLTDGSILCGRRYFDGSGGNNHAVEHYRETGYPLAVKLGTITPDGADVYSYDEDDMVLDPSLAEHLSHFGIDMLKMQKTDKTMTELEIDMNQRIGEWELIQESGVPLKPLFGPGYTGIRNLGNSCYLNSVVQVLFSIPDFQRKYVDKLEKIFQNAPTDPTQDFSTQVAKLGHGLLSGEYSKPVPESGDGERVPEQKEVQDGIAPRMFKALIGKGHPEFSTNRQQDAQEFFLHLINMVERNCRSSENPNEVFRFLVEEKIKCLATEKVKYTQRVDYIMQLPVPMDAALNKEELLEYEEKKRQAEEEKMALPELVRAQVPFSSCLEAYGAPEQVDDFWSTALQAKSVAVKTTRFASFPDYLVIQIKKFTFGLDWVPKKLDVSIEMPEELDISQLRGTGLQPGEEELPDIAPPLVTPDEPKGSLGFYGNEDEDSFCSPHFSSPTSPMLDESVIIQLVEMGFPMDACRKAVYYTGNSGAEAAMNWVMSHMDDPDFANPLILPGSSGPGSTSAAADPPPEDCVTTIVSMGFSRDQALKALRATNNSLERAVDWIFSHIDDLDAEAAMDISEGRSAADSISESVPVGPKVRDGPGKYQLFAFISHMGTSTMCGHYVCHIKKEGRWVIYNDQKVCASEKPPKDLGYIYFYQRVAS
Outline: as §1

USP54 = USP54 (UniProt Q70EL1)
Chain of USP54 (Q70EL1 whole entry): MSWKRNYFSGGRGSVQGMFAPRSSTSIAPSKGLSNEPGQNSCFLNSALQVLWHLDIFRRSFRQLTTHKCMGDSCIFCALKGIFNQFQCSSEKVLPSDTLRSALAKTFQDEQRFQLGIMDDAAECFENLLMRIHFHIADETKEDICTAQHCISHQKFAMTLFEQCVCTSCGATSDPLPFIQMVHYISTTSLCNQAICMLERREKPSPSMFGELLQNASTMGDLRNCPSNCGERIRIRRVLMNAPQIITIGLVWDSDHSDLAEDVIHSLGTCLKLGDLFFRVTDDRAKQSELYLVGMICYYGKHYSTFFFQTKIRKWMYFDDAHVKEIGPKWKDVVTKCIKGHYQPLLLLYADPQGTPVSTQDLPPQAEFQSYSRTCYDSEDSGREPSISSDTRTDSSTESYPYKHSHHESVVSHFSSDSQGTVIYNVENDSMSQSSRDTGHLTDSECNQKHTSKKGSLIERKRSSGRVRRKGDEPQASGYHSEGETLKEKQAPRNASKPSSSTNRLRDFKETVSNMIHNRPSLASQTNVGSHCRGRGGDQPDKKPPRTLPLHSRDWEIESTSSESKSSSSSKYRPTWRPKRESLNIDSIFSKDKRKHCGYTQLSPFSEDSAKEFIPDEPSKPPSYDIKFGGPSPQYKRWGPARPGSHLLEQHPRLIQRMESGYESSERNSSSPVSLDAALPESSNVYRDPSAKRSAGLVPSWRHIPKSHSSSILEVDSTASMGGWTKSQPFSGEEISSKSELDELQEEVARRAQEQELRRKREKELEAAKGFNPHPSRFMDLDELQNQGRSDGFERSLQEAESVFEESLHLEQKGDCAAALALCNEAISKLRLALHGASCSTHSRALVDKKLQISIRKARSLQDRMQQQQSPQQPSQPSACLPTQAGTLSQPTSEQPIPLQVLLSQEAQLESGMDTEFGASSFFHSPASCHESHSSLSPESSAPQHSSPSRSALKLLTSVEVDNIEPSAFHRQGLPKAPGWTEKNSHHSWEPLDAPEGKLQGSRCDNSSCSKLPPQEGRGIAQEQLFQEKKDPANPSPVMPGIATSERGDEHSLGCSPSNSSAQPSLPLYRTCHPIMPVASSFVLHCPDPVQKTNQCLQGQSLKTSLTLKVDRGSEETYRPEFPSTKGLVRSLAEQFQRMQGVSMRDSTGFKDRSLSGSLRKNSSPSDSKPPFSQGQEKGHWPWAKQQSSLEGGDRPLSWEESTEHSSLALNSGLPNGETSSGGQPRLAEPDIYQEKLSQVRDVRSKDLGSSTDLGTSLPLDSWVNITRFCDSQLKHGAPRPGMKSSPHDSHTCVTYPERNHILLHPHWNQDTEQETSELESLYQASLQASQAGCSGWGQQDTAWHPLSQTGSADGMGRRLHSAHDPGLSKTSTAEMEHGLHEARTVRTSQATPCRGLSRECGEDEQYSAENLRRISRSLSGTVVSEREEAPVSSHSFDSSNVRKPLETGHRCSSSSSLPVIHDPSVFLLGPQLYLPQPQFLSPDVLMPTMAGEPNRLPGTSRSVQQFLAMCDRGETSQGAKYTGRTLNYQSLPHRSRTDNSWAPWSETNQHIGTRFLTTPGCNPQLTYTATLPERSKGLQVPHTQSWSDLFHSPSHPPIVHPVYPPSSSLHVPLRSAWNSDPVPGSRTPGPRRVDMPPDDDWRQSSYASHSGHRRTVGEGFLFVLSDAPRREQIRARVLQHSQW
Outline: as §1

USP7 = USP7 (UniProt Q93009)
Chain of USP7 (Q93009 whole entry, looked up): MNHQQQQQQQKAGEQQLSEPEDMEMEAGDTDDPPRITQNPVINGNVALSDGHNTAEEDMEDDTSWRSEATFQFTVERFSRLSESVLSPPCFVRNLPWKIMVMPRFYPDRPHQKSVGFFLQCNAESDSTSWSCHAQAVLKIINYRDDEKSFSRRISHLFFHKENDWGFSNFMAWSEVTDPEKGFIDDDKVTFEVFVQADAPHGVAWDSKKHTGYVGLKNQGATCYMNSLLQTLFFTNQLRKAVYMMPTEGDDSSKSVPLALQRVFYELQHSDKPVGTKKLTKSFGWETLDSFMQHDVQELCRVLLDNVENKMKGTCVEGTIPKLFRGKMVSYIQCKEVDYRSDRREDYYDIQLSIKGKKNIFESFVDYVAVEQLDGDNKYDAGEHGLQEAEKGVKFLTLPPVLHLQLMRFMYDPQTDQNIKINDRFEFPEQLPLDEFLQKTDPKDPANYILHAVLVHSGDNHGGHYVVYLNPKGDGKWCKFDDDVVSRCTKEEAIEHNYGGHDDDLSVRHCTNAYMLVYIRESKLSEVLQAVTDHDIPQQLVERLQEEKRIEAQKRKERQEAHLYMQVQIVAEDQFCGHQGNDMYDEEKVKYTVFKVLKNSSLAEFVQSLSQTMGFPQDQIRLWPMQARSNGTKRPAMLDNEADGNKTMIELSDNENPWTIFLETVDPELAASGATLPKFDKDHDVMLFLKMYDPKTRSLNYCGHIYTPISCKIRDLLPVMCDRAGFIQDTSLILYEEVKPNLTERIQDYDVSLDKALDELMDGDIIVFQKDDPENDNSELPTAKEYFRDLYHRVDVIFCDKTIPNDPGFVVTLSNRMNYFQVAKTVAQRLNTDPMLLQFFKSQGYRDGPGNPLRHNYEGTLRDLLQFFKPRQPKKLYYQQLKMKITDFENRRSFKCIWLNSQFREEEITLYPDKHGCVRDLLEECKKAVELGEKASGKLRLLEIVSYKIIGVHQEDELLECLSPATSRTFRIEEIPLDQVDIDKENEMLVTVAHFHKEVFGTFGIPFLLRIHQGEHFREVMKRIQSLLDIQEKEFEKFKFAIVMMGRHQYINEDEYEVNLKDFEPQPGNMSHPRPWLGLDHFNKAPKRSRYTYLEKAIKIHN
Outline: as §1

USP8 = target: T5, USP8 (UniProt P40818)
T5 sequence (whole entry): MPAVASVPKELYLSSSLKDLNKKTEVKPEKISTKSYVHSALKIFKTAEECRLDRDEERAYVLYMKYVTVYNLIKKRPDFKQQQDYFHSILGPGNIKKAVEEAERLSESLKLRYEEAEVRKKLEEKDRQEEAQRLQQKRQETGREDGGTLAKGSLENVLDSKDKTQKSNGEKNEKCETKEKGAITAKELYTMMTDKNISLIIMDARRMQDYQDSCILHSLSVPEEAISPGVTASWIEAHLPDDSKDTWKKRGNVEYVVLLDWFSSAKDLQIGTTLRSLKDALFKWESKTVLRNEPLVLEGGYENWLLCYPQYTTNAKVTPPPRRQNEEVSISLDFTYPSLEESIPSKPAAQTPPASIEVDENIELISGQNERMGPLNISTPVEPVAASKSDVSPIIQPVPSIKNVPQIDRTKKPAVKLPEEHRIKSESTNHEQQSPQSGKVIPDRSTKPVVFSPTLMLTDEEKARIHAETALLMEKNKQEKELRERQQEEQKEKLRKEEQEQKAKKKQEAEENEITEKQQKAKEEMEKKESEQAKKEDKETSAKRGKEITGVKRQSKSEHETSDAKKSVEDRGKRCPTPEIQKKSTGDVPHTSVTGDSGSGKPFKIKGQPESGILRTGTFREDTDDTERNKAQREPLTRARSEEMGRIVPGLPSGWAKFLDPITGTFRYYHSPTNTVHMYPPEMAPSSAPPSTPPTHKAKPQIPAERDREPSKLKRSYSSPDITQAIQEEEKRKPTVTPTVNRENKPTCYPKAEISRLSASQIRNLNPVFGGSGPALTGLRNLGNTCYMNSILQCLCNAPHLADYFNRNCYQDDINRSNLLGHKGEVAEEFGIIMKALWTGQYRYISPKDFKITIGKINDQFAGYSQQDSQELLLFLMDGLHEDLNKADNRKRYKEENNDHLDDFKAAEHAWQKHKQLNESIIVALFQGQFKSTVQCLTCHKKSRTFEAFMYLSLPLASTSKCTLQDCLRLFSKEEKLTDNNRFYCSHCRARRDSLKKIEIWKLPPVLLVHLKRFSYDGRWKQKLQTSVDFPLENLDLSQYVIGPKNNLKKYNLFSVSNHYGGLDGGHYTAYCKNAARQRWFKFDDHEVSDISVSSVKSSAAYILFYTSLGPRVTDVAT
Outline: as §1

Measured: log2 ratio of Biotin-Ahx-Ub-VS probe labelling

O=C(CCl)NC1CCC(C(F)(F)F)CC1 (stereo not drawn)
inactive: USP42 0.589 | USP46 -0.0439 | USP47 -0.0726 | USP48 -0.174 | USP5 -0.36 | USP54 0.0395 | USP7 -0.303 | USP8 -0.0509
